Records with an inconclusive call do not appear. Calls of active or inactive are those of the source. Rule for the calls: active = hit-call score of the fitted dose curve at least 0.9, where 1 is the maximum; inconclusive = response in the unintended direction; inactive = score below 0.9.

The target in the assay is Glucocorticoid receptor (Homo sapiens) (UniProt P04150). Description: ATG_hGR_EcoTox2: Attagene TRANS-FACTORIAL EcoTox-2 HepG2 Assay for human Glucocorticoid Receptor (GR). The procedure: ATG_EcoTox2 is a cell-based, multiplexed assay created by modifying the existing Attagene TRANS-FACTORIAL system to include a panel of nuclear receptors from some or all the following species: human (Homo sapiens), african clawed frog (Xenopus laevis), rainbow trout (Oncorhynchus mykiss), japanese medaka (Oryzias latipes), and zebrafish (Danio rerio). The ECOTOX2-FACTORIAL format uses HepG2, a human liver cell line, with measurements taken at 24 hours after chemical dosing in a 24-well plate. ATG_hGR_EcoTox2 is one of 29 assay components calculated in the ATG_EcoTox2 assay. It is designed to make measurements of mRNA induction, a form of inducible reporter, as detected with fluorescence intensity signals by Reverse transcription polymerase chain reaction (RT-PCR) and Capillary electrophoresis technology.The assay endpoint ATG_hGR_EcoTox2 was analyzed in the positive analysis fitting direction relative to DMSO as the negative control and baseline of activity. Using a type of inducible reporter, measures of mRNA for gain-of-signal activity can be used to understand the reporter gene at the transcription factor-level as they relate to the gene for glucocorticoid receptor. Furthermore, this assay endpoint can be referred to as a primary readout, because this assay has produced multiple assay endpoints where this one serves a reporter gene function. To generalize the intended target to other relatable targets, this assay endpoint is annotated to the nuclear receptor intended target family, where the subfamily is steroidal.
Sequence of Glucocorticoid receptor (Homo sapiens) (P04150 whole entry, looked up): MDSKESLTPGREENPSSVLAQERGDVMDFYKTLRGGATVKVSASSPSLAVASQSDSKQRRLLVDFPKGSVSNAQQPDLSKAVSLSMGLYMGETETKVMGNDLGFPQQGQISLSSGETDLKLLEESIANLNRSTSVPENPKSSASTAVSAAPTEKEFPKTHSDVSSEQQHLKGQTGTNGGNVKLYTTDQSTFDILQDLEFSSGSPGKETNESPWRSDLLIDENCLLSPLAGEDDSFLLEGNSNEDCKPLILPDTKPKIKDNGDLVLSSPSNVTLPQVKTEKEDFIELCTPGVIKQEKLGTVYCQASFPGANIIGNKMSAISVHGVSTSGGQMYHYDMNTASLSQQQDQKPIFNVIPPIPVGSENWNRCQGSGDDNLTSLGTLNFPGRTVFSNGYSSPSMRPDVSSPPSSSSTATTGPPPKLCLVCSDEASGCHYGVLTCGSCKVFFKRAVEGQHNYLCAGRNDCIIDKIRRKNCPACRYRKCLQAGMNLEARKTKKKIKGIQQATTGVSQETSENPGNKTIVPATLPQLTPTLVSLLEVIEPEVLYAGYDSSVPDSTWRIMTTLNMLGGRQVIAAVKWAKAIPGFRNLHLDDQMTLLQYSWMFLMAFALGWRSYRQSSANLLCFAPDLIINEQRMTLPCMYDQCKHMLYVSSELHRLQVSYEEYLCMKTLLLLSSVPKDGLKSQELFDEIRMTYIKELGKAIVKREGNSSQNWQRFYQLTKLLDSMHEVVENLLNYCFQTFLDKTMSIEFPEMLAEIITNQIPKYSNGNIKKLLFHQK
Human liver HepG2 cells are transiently transfected with multiple reporter transcription units (MRTUs) in 6-well plates using FuGene 6 reagent (Roche; 3 ml FuGene/1 mg DNA). The MRTU constructs are regulated by a cis-regulating element (promoter). Each RTU expresses a GAL4-UAS that regulates the transcription of a nearby target reporter gene sequence. A major difference between the CIS and TRANS system is that in CIS activities of endogenous TFs are measured, whereas the TRANS assay evaluates changes in activities of exogenous, chimeric NR-Gal4 proteins. […] At the end of 24 hour incubation, total RNA was isolated using TriZol reagent (Invitrogen). The isolated RNA is then reverse-transcribed using oligo(dT) primer and Mo-MLV reverse transcriptase (Invitrogen) with DNAse I (Ambion) treatment for 30 min. The one-tenth of the produced cDNA was amplified by PCR using Taq DNA polymerase (Invitrogen) and two reporter sequence-specific primers. […] The fragments were purified using Qiaquick PCR columns (Qiagen), analyzed on an ABI 3130xL genetic analyzer (Applied Biosystems) with peak positions identified by using a set of X-rhodamine (ROX)-labeled MapMarker1000 molecular weight standards (BioVentures). […]
As for `CC(C)(Oc1ccc(Cl)cc1)C(=O)O`, the molecule was classed as inactive.
Same read-out and setting: for `O=P(Oc1ccccc1)(Oc1ccccc1)Oc1ccccc1` the value was “inactive”.
Consider `CC(c1cc2ccccc2s1)N(O)C(N)=O` (centres undefined), for which the AC50 was 50 µM (active).
On to `CCCCOCN(C(=O)CCl)c1c(CC)cccc1CC`, for which the result was inactive.

One may read the AC50 as the concentration giving half of the maximal activity seen.

(Values after PubChem BioAssay AID2284372 (EPA ToxCast).)
